# A selection: hits, their analogues and other compounds. The true share with any hit is near 14%.
# A350 fluor: compound fluoresces in the Alexa 350 spectral region. Compound autofluorescence, 340/450 nm, Alexa 350 dye-equivalents; stronger effect = higher value. max dye-equivalent concentration, M. 59,000 compounds, 11% hits. AID 590; in the data active means max dye-equivalent concentration above about 10 nM; inconclusive means mostly about 1.1 nM to 9.6 nM
# HADH2 inhib: blocks human hydroxyacyl-CoA dehydrogenase type II. Potency, µM (top dose mostly 57.1 µM), without a hit: top-dose activity change, negative = inhibition, usual class: inhibitors. recombinant HADH2, NADH fluorescence, beta-hydroxybutyryl-CoA. AID 886. 73,000 compounds, 3.4% hits; further: potency means the concentration at half of the fitted maximal effect; on the % scale 0 is the no-effect control and ±100 the full control effect; nearly all actives have a fitted effect of over 60% in size
# Target sequence (Q99714 whole entry, looked up, one chain of several): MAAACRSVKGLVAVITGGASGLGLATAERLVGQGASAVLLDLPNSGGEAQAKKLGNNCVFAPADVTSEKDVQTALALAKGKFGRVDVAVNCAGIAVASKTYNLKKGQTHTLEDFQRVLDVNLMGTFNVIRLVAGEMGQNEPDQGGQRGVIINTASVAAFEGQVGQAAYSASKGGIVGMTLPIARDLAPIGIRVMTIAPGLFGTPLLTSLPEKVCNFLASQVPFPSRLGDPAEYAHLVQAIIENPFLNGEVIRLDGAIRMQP
#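 Buffer 100 mM Tris-HCl pH 9.0/0.01% Tween-20; HADH2 20 nM; NAD+ 1 mM; beta-hydroxybutyryl-CoA 90 uM (all final). 15 min cpd preincubation, RT.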
# AID923: qHTS Assay for Allosteric/Competitive Inhibitors of Caspase-1: Spectroscopic Profiling in AFC Spectral Region | compound fluorescence, AFC spectral region (405/520 nm) | Potency, µM (titrated, usually from 57.5 µM), for the others: top-dose fluorescence increase, hits mostly activators | 75,000 compounds, 1.1% hits; further: potency means the concentration at half of the fitted maximal effect; 0% is about no effect
#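 Titrations up to 57 uM read every 20 sec for 3 min (405/520 nm) with 50 nM caspase 1 and 5 uM Ac-WEHD-AFC, pH 7.5 HEPES buffer. Fluorescence-vs-time intercept gave baseline, scaled against on-plate AFC standard.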
# 4MU fluor: 4-MU region autofluorescence | compound autofluorescence, 340/450 nm, 4-MU equivalents; stronger effect = higher value | max dye-equivalent concentration, M | 59,000 compounds, 11% hits | AID 589; in the data active means max dye-equivalent concentration above about 10 nM; inconclusive means mostly about 1.1 nM to 9.6 nM
#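 Compounds in 100 mM Tris, pH 8.0, incubated 15 min at room temperature, then fluorescence read at 340 nm excitation/450 nm emission. Signal converted to 4-MU dye-equivalent concentration using an on-plate six-point 4-MU standard curve.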
# HSD17B inh: inhibitors of human HSD17B10 dehydrogenase | Q99714 | recombinant HSD17B10, NADH fluorescence kinetic | Potency, µM (series often up to 57.1 µM), inactives show at the highest dose activity change, negative = inhibition, most hits filed as inhibitors | 75,000 compounds, 7.6% hits;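 further: the protocol describes HADH2 (HSD17B10) and not the HSD17B4 of the title; potency means the concentration at half of the fitted maximal effect; on the % scale 0 is the no-effect control and ±100 the full control effect; nearly all actives have a fitted effect of over 70% in size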
#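 Activity followed as NADH fluorescence increase (ex 360, em 450 nm) every 30 seconds for 4 min, using final 90 uM beta-hydroxybutyryl CoA and 1 mM NAD+. Recombinant His-tagged enzyme, 20 nM, pH 9.0 Tris buffer, 15 min compound preincubation.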
# CRE Fsk mod: alters forskolin-stimulated CRE reporter signaling in CHO cells; CHO CRE-bla reporter (cAMP response element driving beta-lactamase), forskolin EC10, beta-lactamase ratio; Potency, µM (highest dose often 38.2 µM), for the others: at the highest dose activity change, negative = inhibition, usual class: activators; 71,000 compounds, 2.5% hits; active means well fitted activation curve with a large enough effect in the signal ratio, with a control signal flat, not every such curve was filed as active; inconclusive means small, poorly fitted or top-dose-only effect, or effect the other way, or a change in a side signal; the % refers to the signal ratio; further: potency means the concentration at half of the fitted maximal effect; % of control where 0% means no effect
#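 Modulation of forskolin signalling: compounds in titration series added with EC10 NKH 477 to CHO cells carrying a CRE-driven beta-lactamase reporter, 3 h, 37C. CCF4 FRET ratio (460/530 nm, ex 405 nm) gives %activity and AC50.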
# * = called active by the depositor; i = inactive; ? = inconclusive; . = no result given; [ ] = dose if it differs, or a comment. Unless noted, the call rests on the fitted dose curve; in most records, active means well fitted curve in the direction sought with a large enough effect; inconclusive means small, poorly fitted or top-dose-only effect, or another doubt; inactive means no such curve, though single readings can be large; an effect the other way counts as inactive or inconclusive.
SMILES,A350 fluor,HADH2 inhib,AID923,4MU fluor,HSD17B inh,CRE Fsk mod
Cc1ccccc1-n1c(SC/C(O)=C(\C#N)c2nc3ccccc3[nH]2)nnc1-c1ccncc1,?,-13%,7%,?,32µM*,?
COc1ccc(C=Nc2c(O)ccc3ccccc23)cc1OC,?,59%[11.4 µM],3%[11.5 µM],1.3e-08M*,4µM*,9%[7.6 µM]
COc1ccc(CNc2ccnc(-c3ccoc3)n2)c(OC)c1,i,?,6%,i,0%,?
Cc1ccc(-c2cc(C(F)F)n3ncc(C(=O)N4CCN5CCCC5C4)c3n2)cc1 (stereo not drawn),4.2e-08M*,8%,4%,3.7e-08M*,25µM*,?
CC(=O)c1cc2c(cc1NC(=O)CSc1nc3ccccc3o1)OCO2,7.7e-07M*,33%,-2%,5.4e-07M*,20µM*,10%
O=c1c(-c2ccc(Cl)cc2)nc2cncnc2n1Cc1ccccc1Cl,i,0%,7%,i,?,?
Cn1c(SCC(=O)NC2CCCC2)nnc1-c1ccc(S(=O)(=O)N2CCOCC2)cc1,i,10%,-4%,i,32µM*,-7%
O=S(=O)(Nc1cccc2ccccc12)N1CCCC1,?,32µM*,0%,?,32µM*,-6%
Cc1oc(C(=O)O)cc1COc1ccc2c3c(c(=O)oc2c1C)CCCC3,.,-10%[11.4 µM],1%,.,4µM*,?
CN(C)C=C1C(=O)c2ccccc2C1=O,i,.,.,i,.,.
c1ccc(-c2noc(-c3cccc4ccccc34)n2)nc1,?,?,3%,?,25µM*,?
c1ccc2c(c1)CCN(c1nc3cc4c(cc3s1)OCCO4)C2,i,?,0%,i,32µM*,9%
Cc1nc(NCCc2cnc[nH]2)c2oc3ccccc3c2n1,i,4%,1%,i,-3%,11%
Cc1nnc(Sc2nc3c(c(=O)n(C)c(=O)n3C)n2Cc2ccc(Cl)cc2)s1,i,12%,1%,i,-7%,2%
COc1ccc(C2CC(=O)C(C=NCCN3CCOCC3)=C(O)C2)cc1 (stereo not drawn),i,.,.,i,.,.
CC(=O)Nc1cc2c(cc1C(=O)C(C)C)OCCO2,3.1e-08M*,-16%,1%,3.6e-08M*,?,22%
Nc1nc(-c2ccc(Cl)cc2Cl)cn1N,1.7e-08M*,7%,5%,1.3e-08M*,-21%,-18%
O=C1[C@H]2[C@H]3[C@H](O)[C@H](O)C/C(=N/OC[C@@H](O)COCc4ccco4)[C@H]3CC[C@@H]2C(=O)N1Cc1ccccc1,.,3%[11.4 µM],1%[11.5 µM],.,3%[11.4 µM],.
c1ccc(Oc2ccc(-n3cnnn3)cc2)cc1,.,-4%,1%,.,5%,9%
CCCc1ccc(Oc2cn[nH]c2-c2ccc(O)c(C)c2O)cc1,i,13µM*,-1%,i,4%,?
O=C(COc1ccccc1)N(Cc1cc2ccccc2[nH]c1=O)CC1CCCO1 (stereo not drawn),i,13%,-1%,i,9%,15%
C[N+]1(C)CC(O)[C@H](C(=O)[O-])C1 (stereo partly drawn),.,.,1%,.,-2%,.
COC(=O)c1ccccc1NC(=O)CN(C)S(=O)(=O)c1cc(C)ccc1OC,i,-1%,-2%,i,25µM*,?
COc1cc2c(cc1OC)C1=C(C#N)CN(C3CCCCC3)CN1CC2,.,-6%,5%,.,-1%,1.6µM*
O=C(Nc1ccc2oc(=O)c(C(=O)O)cc2c1)Oc1ccccc1,5.5e-08M*,-9%[11.4 µM],0%[11.5 µM],5e-08M*,?,7%[7.6 µM]
SMILES,A350 fluor,HADH2 inhib,AID923,4MU fluor,HSD17B inh,CRE Fsk mod
Cc1cc2c(c(N3CCOCC3)n1)C(=O)OC2,1.7e-08M*,-17%,-1%,1.8e-08M*,?,12%
C=CCOC(=O)Nc1c(C(=O)OC)[nH]c2ccc(Cl)cc12,?,-9%,1%,?,32µM*,?
COC(=O)c1[nH]c2ccc(Cl)cc2c1NC(=O)CCN1CCOCC1,?,?,1%,?,25µM*,-3%
COc1ccc(-c2cc(C(F)F)n3ncc(C(=O)N4CCSCC4)c3n2)cc1,1.5e-07M*,-18%,16%,1.4e-07M*,32µM*,?
N#CC(=C(/N)Sc1ccccc1N)/C(C#N)=C(/N)Sc1ccccc1N,i,?,2%,i,32µM*,-7%
COc1cccc(-n2nnnc2SCC(=O)c2cc(OC)ccc2OC)c1,1.2e-07M*,20%,-1%,1.5e-07M*,?,3%
N#C/C(=C(/O)COC(=O)Cc1c[nH]c2ccccc12)c1nc2ccccc2[nH]1,i,-4%,4%,i,-13%,3%
CCCCN1CN(S(=O)(=O)c2cccs2)c2nc3ccccc3nc21,2.2e-08M*,18%,0%,1.6e-08M*,?,?
C[C@@H](CN1c2ccccc2Sc2ccccc21)N(C)C,i,?,-4%[25.7 µM],i,-3%[25.6 µM],-15%[17.1 µM]
COc1ccc(C(c2sc3ncnn3c2O)N2CC(C)OC(C)C2)cc1OC (stereo not drawn),.,-8%,-2%,.,-1%,13µM*
COc1cccc(-c2nc(-c3ccccn3)no2)c1OC,i,9%,-1%,i,3%,?
CN(C)c1ccc(-c2noc(-c3ccccc3O)n2)cc1,3.3e-07M*,25µM*,0%,4.2e-07M*,4µM*,20%
NC[C@H](O)C1CCCCCCC1,?,-3%,1%,i,-14%,1%
COCCNC(=O)CN(CC1CCCO1)C(=O)CCC(=O)Nc1ccccn1 (stereo not drawn),i,-4%,-1%,i,-2%,4%
CCOC(=O)CNC(=O)c1cn(C)c(=O)c2cc(OC)c(OC)cc12,i,1%,0%,i,-8%,?
CCn1c2ccc(CC(=O)O)cc2c2cc(CC(=O)O)ccc21,?,3%,0%,?,25µM*,20%
O=C(NC(=O)c1cccc(OC(F)(F)C(F)F)c1)OC1CCS(=O)(=O)C1 (stereo not drawn),i,8%,1%,i,12%,-3%
O[C@H](CNc1ccccn1)c1ccccc1,i,12%[11.4 µM],1%[11.5 µM],i,6%[11.4 µM],2%[7.6 µM]

# Source: PubChem (National Center for Advancing Translational Sciences (NCATS))
